The values that follow come from PubChem BioAssay (Tox21).

A number with no mark means an inactive call. Records with an inconclusive call do not appear. Activity calls are given as the source filed them. Unless noted, calls come from the whole dose curve; as a rule, active = well fitted curve in the direction sought with a large enough effect in the repeat runs; inconclusive = weak or mixed curves; inactive = no such curve, though single readings can be large; an effect the other way counts as inactive or inconclusive.

The nature of experiment [1]: qHTS assay to identify small molecule agonists of the androgen receptor (AR) signaling pathway in the presence of an antagonist - cell viability counter screen (AID 1259379).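 For activity change, negative = cytotoxicity: MDA-kb2 human breast cancer cells carrying an MMTV luciferase reporter; series mostly up to about 92 µM.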 Note: nearly all actives have a fitted effect of over 25% in size. Note: potency is the fitted concentration of half-maximal effect. The essentials: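 Viability counter screen: CellTiter-Fluor fluorescence, measured in the same wells as the luciferase read-out. MDA-kb2 cells, 3,000/well, with nilutamide at 3.0uM final and compounds at 15 concentrations, 16 hr at 37C, 0% CO2.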
For orientation: In qHTS, concentration-response curves come from the screen itself.

Experiment [2] can be described thus: qHTS assay to identify small molecule agonists of the estrogen receptor beta (ER-beta) signaling pathway - cell viability counter screen (AID 1259380). Note: nearly all actives have a fitted effect of over 30% in size. Note: potency is the fitted concentration of half-maximal effect. The essentials: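 Luminescence read-out (CellTiter-Glo, 30 min, room temp) taken in the same wells as the beta-lactamase reporter assay; ER-beta-UAS-bla HEK293T cells exposed to DMSO-dissolved compounds for 16 hr at 37C in 2% charcoal-stripped FBS medium.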

Experiment [3] in a line: qHTS assay to identify small molecule antagonists of the estrogen receptor beta (ER-beta) signaling pathway - cell viability counter screen (AID 1259382).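 For activity change, negative = cytotoxicity: HEK293T cells carrying ER-beta-UAS-bla reporter stimulated with estradiol; series mostly up to about 92 µM.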 Note: nearly all actives have a fitted effect of over 55% in size. Note: potency is the fitted concentration of half-maximal effect. The essentials:
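Luminescent ATP read-out (CellTiter-Glo, 30 min, RT) taken in the same wells as the bla reporter assay. HEK293T ER-beta-UAS-bla cells in 2% charcoal-stripped FBS were exposed to compounds with 1nM E2 for 16 hr at 37C.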

Experiment [4] can be described thus: qHTS assay to identify small molecule agonists or antagonists of the thyroid stimulating hormone receptor (TSHR) signaling pathway - wild type cell line counter screen (AID 1259384; calls by dose curve). In outline: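 Wild-type Hek293 cells, 800/well, 18 h at 37C, then compound with Ro20-1724 for 30 min RT. cAMP by HTRF (cAMP-d2/anti-cAMP cryptate), 1 h RT, fluorescence read. 15 concentrations, triplicates.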

Experiment [5] addresses Thyrotropin receptor (Homo sapiens) (UniProt P16473). Briefly: qHTS assay to identify small molecule antagonists of the thyroid stimulating hormone receptor (TSHR) signaling pathway (AID 1259385; calls by dose curve; note: nearly all actives have a fitted effect of over 20% in size). The essentials:
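TSHR-HEK293 cells (800/well) plated 18 h, then compounds with Ro20-1724 and TSH at 1.5 ng/mL final, 30 min at room temperature. cAMP quantified by HTRF (cAMP-d2/anti-cAMP-cryptate, 1 h); 15 concentrations in triplicate.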

Experiment [6] is described as follows: qHTS assay to identify small molecule agonists of the estrogen receptor alpha (ER-alpha) signaling pathway in the presence of an antagonist - cell viability counter screen (AID 1259386). For activity change, negative = cytotoxicity: series mostly up to about 92 µM.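 Note: cells exposed to compounds for 22 h at 37 °C before the viability read; nearly all actives have a fitted effect of over 30% in size.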 Note: potency is the fitted concentration of half-maximal effect. In outline:
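Read-out: CellTiter-Fluor fluorescence after 1hr reagent incubation, measured in the same wells as the luciferase readout. VM7Luc4E2 cells were exposed to 15 compound concentrations with 10.0nM ICI-182,780 for 22hr at 37C.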

Experiment [7] addresses Progesterone receptor (Homo sapiens) (UniProt P06401). Briefly: qHTS assay to identify small molecule agonists of the progesterone receptor (PR) signaling pathway (AID 1346784; calls by dose curve; note: nearly all actives have a fitted effect of over 30% in size). In outline: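 The screen uses PR-UAS-bla HEK 293T cells in charcoal-stripped serum (2%). Compounds are applied for 16 hr at 37C after a 6 hr pre-incubation, and reporter activity is detected with a FRET beta-lactamase substrate after 2 hr at room temperature.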

Experiment [8] shares this target. The experiment is described as follows: qHTS assay to identify small molecule antagonists of the progesterone receptor (PR) signaling pathway (AID 1346795; active = well fitted inhibition curve with a large enough effect in the signal ratio in the repeat runs, not every such curve was filed as active; the % refers to the signal ratio). In outline:
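After 6 hr plating at 37C in 2% stripped-serum medium, PR-UAS-bla HEK293T cells got compounds, then 1 nM R5020. Sixteen hours later, LiveBLAzer substrate was applied for 2 hr at room temperature and fluorescence was recorded.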

Experiment [9] can be described thus: qHTS assay to identify small molecule antagonists of the progesterone receptor (PR) signaling pathway - cell viability counter screen (AID 1346798). For activity change, negative = cytotoxicity: series mostly up to about 92 µM. Note: nearly all actives have a fitted effect of over 50% in size. Note: potency is the fitted concentration of half-maximal effect. In outline:
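Viability was determined by ATP-based luminescence (CellTiter-Glo) in PR-UAS-bla HEK293T cells cultured in 2% charcoal-stripped serum and incubated 16 hr with compounds under R5020 stimulation.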

Experiment [10] can be described thus: qHTS assay to identify small molecule agonists of the progesterone receptor (PR) signaling pathway - cell viability counter screen (AID 1346799; calls by dose curve; note: nearly all actives have a fitted effect of over 45% in size; note: potency is the fitted concentration of half-maximal effect). In outline:
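Viability was scored by ATP luminescence (CellTiter-Glo, 30 min, room temperature) in the same wells used for the reporter readout, after 16 hr compound exposure of PR-UAS-bla HEK293T cells.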

A short description of experiment [11]: qHTS assay to identify small molecule antagonists of the TGF-beta/Smad signaling pathway - cell viability counter screen (AID 1346824). Note: nearly all actives have a fitted effect of over 50% in size. In outline:
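SBE-bla HEK 293T cells, incubated overnight, then compound plus 0.25 ng/mL TGF-beta1 (stock added) for 5 hr at 37 C. Viability was read in the same wells by CellTiter-Glo luminescence after 30 min at room temperature.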

The nature of experiment [12]: qHTS assay to identify small molecule agonists of the TGF-beta/Smad signaling pathway (AID 1346859; active = well fitted activation curve with a large enough effect in the signal ratio in the repeat runs, not every such curve was filed as active; the % refers to the signal ratio; note: series mostly up to about 77 µM). In outline: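 Dual-wavelength fluorescence (460/530 nm emission) quantified beta-lactamase expression under the Smad binding element in HEK 293T cells following 5 hr compound treatment at 37 C.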
In experiment [13] the target is Thyrotropin-releasing hormone receptor (Homo sapiens) (UniProt P34981). The experiment is described as follows: qHTS assay to identify small molecule agonists of the thyrotropin-releasing hormone receptor (TRHR) signaling pathway (AID 1346891; calls by dose curve;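 note: HEK293 cells expressing TRHR with calcium dye readout; series mostly up to about 58 µM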). In outline:
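Kinetic fluorescence (3 min, 1 s intervals) reported intracellular calcium after compound transfer onto TRHR-Hek293 cells pre-loaded with dye for 2 h at 37 °C.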

Experiment [14] is described as follows: Human pregnane X receptor (PXR) small molecule agonists, qHTS cell viability counter screen (AID 1346977). Note: nearly all actives have a fitted effect of over 50% in size. Note: potency is the fitted concentration of half-maximal effect. The essentials: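 HepG2 cells stably carrying the PXR-Luc reporter are cultured with 5% charcoal-stripped FBS and treated with compounds for 24hr. CellTiter-Fluor is added at 23hr and fluorescence is read after 1hr.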
A short description of experiment [15]: qHTS assay to identify small molecule agonists of the TGF-beta/Smad signaling pathway - cell viability counter screen (AID 1346829). Note: top concentration of the series differs between compounds; nearly all actives have a fitted effect of over 45% in size. The essentials: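 Tox21 qHTS format: SBE-bla HEK 293T cells treated with DMSO-dissolved compounds for 5 hr; CellTiter-Glo luminescence after 30 min at room temperature.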
Experiment [16] has as its target Thyrotropin-releasing hormone receptor (Homo sapiens) (UniProt P34981). Briefly: qHTS assay to identify small molecule antagonists of the thyrotropin-releasing hormone receptor (TRHR) signaling pathway (AID 1346877; active = well fitted inhibition curve with a large enough effect in the repeat runs, not every such curve was filed as active; note: series mostly up to about 51 µM). The essentials:
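HEK293/TRHR cells, 18 h, 37 °C; Ca2+ dye 2 h; cpd 5 min RT; TRH 1 nM final; fluorescence read 3 min, 1 s intervals; 15 concs, triplicate.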

Experiment [17] addresses Androgen receptor (Homo sapiens) (UniProt P10275). The experiment is described as follows: qHTS assay to identify small molecule agonists of the androgen receptor (AR) signaling pathway in the presence of an antagonist (AID 1259381; calls by dose curve; note: nearly all actives have a fitted effect of over 15% in size). In outline: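 Luciferase read-out (ONE-Glo, 30min room temperature) in MDA-kb2 MMTV-reporter cells; agonist mode run in presence of AR antagonist nilutamide, 3.0uM final. Compounds tested as 15-point series, 16hr exposure at 37C, 0% CO2.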

Experiment [18] addresses Estrogen receptor (Homo sapiens) (UniProt P03372). Briefly: qHTS assay to identify small molecule agonists of the estrogen receptor alpha (ER-alpha) signaling pathway in the presence of an antagonist (AID 1259383; calls by dose curve; note: top concentration of the series differs between compounds; nearly all actives have a fitted effect of over 15% in size). In outline:
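Luciferase luminescence (ONE-Glo, 30min at room temperature) measured in VM7Luc4E2 cells after 22hr compound exposure at 15 concentrations, with 10.0nM ICI-182,780 final present; cells express endogenous ER-alpha and carry four EREs upstream of luciferase.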
% is set by controls: 0 for no effect and ±100 for the full control effect.

Progesterone receptor (Homo sapiens), sequence (P06401 whole entry, looked up): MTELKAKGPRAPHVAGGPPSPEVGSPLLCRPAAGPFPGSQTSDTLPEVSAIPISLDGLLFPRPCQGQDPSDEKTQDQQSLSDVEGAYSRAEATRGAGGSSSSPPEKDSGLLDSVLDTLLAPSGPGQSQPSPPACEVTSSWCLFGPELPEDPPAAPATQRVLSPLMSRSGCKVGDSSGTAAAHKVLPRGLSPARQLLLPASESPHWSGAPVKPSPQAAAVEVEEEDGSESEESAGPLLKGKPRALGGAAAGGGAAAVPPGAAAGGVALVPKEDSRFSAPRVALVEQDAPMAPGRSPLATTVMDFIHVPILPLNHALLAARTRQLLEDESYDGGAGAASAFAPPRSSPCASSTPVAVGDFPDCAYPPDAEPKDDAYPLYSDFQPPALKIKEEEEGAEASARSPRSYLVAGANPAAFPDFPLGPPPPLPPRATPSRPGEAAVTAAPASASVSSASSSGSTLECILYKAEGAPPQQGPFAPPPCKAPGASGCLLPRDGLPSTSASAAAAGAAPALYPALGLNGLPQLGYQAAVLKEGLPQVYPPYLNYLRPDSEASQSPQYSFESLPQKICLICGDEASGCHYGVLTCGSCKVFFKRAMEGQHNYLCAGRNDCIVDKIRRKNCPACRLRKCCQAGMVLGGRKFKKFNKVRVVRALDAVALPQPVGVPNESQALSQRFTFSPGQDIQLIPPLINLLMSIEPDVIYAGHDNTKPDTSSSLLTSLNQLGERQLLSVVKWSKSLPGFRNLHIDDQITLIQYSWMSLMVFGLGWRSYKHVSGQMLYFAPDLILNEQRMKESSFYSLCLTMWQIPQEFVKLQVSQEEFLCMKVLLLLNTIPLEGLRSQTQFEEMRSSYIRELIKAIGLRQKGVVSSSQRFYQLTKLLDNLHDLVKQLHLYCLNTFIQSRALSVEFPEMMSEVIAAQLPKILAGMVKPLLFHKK
Thyrotropin receptor (Homo sapiens), sequence (P16473 whole entry, looked up): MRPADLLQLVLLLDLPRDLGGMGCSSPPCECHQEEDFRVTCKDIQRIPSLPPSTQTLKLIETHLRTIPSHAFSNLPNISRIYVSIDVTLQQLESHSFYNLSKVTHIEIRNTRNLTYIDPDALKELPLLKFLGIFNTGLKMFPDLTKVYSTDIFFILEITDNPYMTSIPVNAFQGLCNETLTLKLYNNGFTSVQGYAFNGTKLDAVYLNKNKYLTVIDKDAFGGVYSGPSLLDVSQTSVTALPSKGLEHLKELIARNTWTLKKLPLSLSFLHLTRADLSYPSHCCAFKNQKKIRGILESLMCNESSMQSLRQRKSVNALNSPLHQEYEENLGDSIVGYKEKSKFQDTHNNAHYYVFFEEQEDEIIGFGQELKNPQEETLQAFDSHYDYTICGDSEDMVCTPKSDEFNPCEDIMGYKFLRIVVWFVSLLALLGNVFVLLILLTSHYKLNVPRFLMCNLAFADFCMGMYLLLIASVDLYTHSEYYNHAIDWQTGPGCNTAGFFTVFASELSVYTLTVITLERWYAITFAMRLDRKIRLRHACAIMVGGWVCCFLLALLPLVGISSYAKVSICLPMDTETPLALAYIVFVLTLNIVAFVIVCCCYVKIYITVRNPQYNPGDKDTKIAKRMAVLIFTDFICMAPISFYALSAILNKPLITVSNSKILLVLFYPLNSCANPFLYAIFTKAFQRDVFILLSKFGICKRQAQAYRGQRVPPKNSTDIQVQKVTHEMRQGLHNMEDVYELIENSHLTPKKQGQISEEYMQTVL
Thyrotropin-releasing hormone receptor (Homo sapiens), sequence (P34981 whole entry, looked up): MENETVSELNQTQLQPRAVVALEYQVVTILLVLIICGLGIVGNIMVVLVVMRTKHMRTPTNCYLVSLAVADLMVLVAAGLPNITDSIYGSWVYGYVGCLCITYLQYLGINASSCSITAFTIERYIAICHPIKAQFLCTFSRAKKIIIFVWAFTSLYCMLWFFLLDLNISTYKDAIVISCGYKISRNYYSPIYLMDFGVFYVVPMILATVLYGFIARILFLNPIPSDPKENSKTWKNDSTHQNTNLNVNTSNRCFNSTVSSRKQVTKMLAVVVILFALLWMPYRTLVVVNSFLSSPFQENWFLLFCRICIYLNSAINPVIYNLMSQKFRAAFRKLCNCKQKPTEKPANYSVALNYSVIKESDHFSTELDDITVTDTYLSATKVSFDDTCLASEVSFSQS
Androgen receptor (Homo sapiens), sequence (P10275 whole entry, looked up): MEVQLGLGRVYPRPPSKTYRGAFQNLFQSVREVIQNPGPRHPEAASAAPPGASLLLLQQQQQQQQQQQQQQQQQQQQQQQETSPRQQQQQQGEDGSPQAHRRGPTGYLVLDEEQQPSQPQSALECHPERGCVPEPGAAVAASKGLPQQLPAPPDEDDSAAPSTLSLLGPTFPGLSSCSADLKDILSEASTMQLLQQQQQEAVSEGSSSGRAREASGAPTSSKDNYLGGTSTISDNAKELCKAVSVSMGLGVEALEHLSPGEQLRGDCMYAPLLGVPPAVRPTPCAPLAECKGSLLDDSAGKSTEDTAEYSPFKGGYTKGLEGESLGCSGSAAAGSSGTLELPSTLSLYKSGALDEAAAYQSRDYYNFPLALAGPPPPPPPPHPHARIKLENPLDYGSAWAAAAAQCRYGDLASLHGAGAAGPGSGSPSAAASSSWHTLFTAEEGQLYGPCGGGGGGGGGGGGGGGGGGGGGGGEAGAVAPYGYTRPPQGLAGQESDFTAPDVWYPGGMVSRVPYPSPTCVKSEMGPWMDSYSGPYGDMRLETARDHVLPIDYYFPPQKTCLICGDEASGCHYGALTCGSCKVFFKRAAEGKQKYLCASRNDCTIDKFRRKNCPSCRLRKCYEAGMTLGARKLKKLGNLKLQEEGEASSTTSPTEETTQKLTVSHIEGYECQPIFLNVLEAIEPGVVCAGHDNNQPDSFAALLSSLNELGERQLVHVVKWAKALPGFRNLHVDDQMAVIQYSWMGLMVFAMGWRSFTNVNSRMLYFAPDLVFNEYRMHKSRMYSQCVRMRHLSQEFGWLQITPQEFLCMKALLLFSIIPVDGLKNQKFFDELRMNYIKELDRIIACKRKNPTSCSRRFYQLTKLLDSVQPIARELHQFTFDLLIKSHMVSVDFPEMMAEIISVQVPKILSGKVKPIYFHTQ
Estrogen receptor (Homo sapiens), sequence (P03372 whole entry, looked up): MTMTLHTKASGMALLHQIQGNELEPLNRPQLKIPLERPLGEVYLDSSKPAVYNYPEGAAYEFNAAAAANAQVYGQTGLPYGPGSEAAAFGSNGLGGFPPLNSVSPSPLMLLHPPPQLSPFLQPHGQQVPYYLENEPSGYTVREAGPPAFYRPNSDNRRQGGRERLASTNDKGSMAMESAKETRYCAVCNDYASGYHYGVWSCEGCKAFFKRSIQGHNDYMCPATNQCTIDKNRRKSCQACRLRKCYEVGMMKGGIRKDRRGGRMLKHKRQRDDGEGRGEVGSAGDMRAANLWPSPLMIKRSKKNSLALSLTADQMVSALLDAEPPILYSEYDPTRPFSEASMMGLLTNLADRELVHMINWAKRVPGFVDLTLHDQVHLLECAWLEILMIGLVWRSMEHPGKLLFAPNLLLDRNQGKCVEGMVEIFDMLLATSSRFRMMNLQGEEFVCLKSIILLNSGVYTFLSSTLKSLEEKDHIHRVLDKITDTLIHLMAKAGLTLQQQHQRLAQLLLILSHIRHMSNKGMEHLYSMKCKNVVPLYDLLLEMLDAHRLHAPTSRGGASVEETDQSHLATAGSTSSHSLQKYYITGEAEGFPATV

`SCCCCCCCCS`: the Potency result in [1], in experiment [2], in experiment [3], in experiment [5], in experiment [6] and in experiment [8] was “inactive” throughout. Besides, the Potency entry in [9], in experiment [10], in experiment [11], in experiment [12], in [13] and in [14] was “inactive” throughout. The call in experiment [4] and in [7] was inactive.
As to `CCC(C)C(=O)OC` (stereo not drawn), the Potency entry in experiment [1], in [2], in [3], in experiment [5], in experiment [6] and in [8] was “inactive” in each case. Also, the Potency result in [9], in [11], in [15], in experiment [12], in experiment [16] and in experiment [13] was “inactive” throughout. Moreover, the Potency result in experiment [14] is “inactive”. Besides, the call in [4] and in experiment [7] was inactive.
With `CCC(=O)CC(C)CC` (stereo not drawn), the activity change, negative = cytotoxicity in experiment [1] was 0.759% [at 0.35 µM]; in experiment [2] it was 3.56% [at 0.349 µM]; in [3], 9.77% [at 0.349 µM]; in experiment [6] it was 1.18% [at 0.349 µM]; in experiment [9], -3.42% [at 0.348 µM]; in experiment [10], 1.66% [at 0.349 µM]. Besides, the results for the activity change, negative = cytotoxicity in [15] and in [14] were 3.15% [at 0.29 µM] and 0.0659% [at 0.349 µM], respectively. Also, in [4], the cAMP activity change was -1.63% [at 0.349 µM]. In addition, the results for the activity change, negative = inhibition in experiment [5] and in experiment [8] were 1.62% [at 0.349 µM] and 2.97% [at 0.348 µM], respectively. Besides, the activation in [7] was -0.264% [at 0.349 µM]; in experiment [12], -0.839% [at 0.29 µM]. Further, in [11], the viability change, negative = cytotoxic is 13.2% [at 0.29 µM].
As for `CCCCCCCCCCCCCc1ccccc1`, the Potency result in experiment [1], in [2], in [3], in [5], in experiment [8] and in experiment [9] was “inactive” in each case. The Potency entry in experiment [10], in experiment [11], in experiment [15], in [12] and in [14] was “inactive” each time. Further, the compound was classed as inactive in experiment [4].
`O=C1C=CC(=O)N1c1ccccc1`: the Potency is 61.1 µM (active) in experiment [1]; 27.3 µM (active) in [2]; 48.6 µM (active) in [3]; 68.6 µM (active) in [6]; 68.6 µM (active) in experiment [9]; 61.1 µM (active) in experiment [10]. Further, in experiment [14], the Potency was 48.6 µM (active). For the same compound, the Potency result in [17], in [12], in [16] and in experiment [13] was “inactive” each time.
Take `NCCCC(O)(P(=O)(O)O)P(=O)(O)O`: the Potency entry in [1], in [2], in experiment [3], in [5], in experiment [6] and in experiment [8] was “inactive” each time. The Potency entry in [9], in experiment [10], in experiment [11], in [12], in [16] and in experiment [13] was “inactive” in each case. The Potency result in experiment [14] is “inactive”. For the same compound, the result in experiment [4] and in experiment [7] was inactive.
`CC(=O)Nc1ccc(O)cc1`: the Potency entry in [1], in experiment [2], in experiment [3], in [6], in experiment [9] and in experiment [10] was “inactive” throughout. Besides, the Potency entry in experiment [15], in experiment [16], in experiment [13] and in [14] was “inactive” in each case.
Turning to `Cc1c(-c2ccc(O)cc2)n(Cc2ccc(OCCN3CCCCCC3)cc2)c2ccc(O)cc12`, the Potency was 29.8 µM (active) in [1]; 29.8 µM (active) in experiment [2]; 26.6 µM (active) in experiment [3]; 33.5 µM (active) in experiment [9]; 29.8 µM (active) in experiment [10]; 23.7 µM (active) in experiment [14]. The Potency result in [6] is “inactive”.
On to `NC(=O)c1nc(-c2cccc(-c3cc(F)ccc3OCC(F)(F)C(F)(F)F)c2)n[nH]1`, for which the Potency result in [1], in experiment [17], in experiment [18], in experiment [11], in experiment [15] and in experiment [12] was “inactive” each time. The Potency result in [16] and in experiment [13] was “inactive” each time. For the same compound, the Potency in [2] is 61.1 µM (active); in experiment [14] it was 54.5 µM (active).
